This is an account of results in PubChem BioAssay AID492989 (National Center for Advancing Translational Sciences (NCATS), 2010).

Calls of active or inactive are those of the source.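 The calls were made as follows: active = clear inhibition seen at one or more tested concentrations; inactive = basal response, no inhibition.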

Chain of Tyrosyl-DNA phosphodiesterase 1 (Homo sapiens) (Q9NUW8 whole entry, looked up): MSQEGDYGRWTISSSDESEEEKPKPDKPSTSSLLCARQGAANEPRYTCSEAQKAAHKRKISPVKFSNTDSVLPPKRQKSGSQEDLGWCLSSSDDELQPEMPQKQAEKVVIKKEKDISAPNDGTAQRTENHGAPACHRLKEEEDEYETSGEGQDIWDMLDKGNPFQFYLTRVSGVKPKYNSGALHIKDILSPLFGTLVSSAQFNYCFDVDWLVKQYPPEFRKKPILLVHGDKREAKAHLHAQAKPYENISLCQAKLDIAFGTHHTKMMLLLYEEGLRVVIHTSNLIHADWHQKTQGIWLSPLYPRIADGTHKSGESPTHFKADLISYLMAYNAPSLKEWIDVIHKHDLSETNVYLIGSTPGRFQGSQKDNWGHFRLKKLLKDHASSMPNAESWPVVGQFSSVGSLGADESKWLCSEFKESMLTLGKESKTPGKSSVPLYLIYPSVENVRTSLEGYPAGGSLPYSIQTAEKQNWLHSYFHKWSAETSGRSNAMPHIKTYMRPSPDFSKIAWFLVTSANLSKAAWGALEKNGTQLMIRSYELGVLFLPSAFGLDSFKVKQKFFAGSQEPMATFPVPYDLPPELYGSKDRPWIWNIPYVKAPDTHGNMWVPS

The target in the experiment is Tyrosyl-DNA phosphodiesterase 1 (Homo sapiens) (UniProt Q9NUW8). The experiment is described as follows: Gel-Based Assay for Inhibitors of Tyrosyl-DNA Phosphodiesterase (TDP1). The note with it: recombinant TDP1, 32P-DNA substrate gel cleavage. The text has this:
Assay Overview: Human tyrosyl-DNA phosphodiesterase I (Tdp1) is a rational anticancer target because this enzyme is involved in the repair of DNA lesions created by the trapping of human DNA topoisomerase I (Top1) following treatment by anticancer agents such as camptothecins. Recombinant Tdp1 was expressed and purified from E. coli in the laboratory (Anthony et al, Nucleic Acids Research, 2007, Vol. 35, 4474-4484). See below for assay protocol. NIH Molecular Libraries Probe Production Network [MLPCN] NIH Chemical Genomics Center [NCGC] Assay Provider: Yves Pommier and Christophe Marchand, National Cancer Institute
5'-32P-labeled DNA substrate (1 nmol/L; N14Y; 5'-GATCTAAAAGACTT-pY-3') was incubated with 0.2 nmol/L recombinant Tdp1 in the absence or presence of inhibitor for 15 min at room temperature in an assay buffer containing 1X PBS, pH 7.4, 80 mmol/L KCl and 0.01% Tween-20. Reactions were terminated by the addition of 1 volume of gel loading buffer [99.5% (v/v) formamide, 5 mmol/L EDTA, 0.01% (w/v) xylene cyanol, and 0.01% (w/v) bromophenol blue]. Samples were subjected to a 16% denaturing PAGE and gels were exposed after drying to a PhosphorImager screen (GE Healthcare). Gel images were scanned using a Typhoon 8600 (GE Healthcare) and densitometric analyses were performed using the ImageQuant software (GE Healthcare).
Regarding `CN(c1ccc2c(c1)CCC2)c1nn2c(=O)c3ccccc3nc2s1`, the result was inactive. On to `CN(C)c1ccc2c(=O)n3nc(Nc4ccc5c(c4)CCC5)sc3nc2c1`, for which the outcome was inactive. Consider `O=c1c2ccc([N+](=O)[O-])cc2nc2sc(Nc3ccc4c(c3)CCC4)nn12`, for which the Potency is 37 µM (active).

In the case of `CN1CCN(c2cccc(Nc3nn4c(=O)c5ccccc5nc4s3)c2)CC1`, the result was inactive. Regarding `O=c1c2ccc(Br)cc2nc2sc(Nc3ccc4c(c3)CCC4)nn12`, the Potency was 1.1 µM (active).

On to `O=c1c2ccccc2nc2sc(Nc3ccc(Br)cc3)nn12`, for which the result was inactive.

As to `CCc1cccc(Nc2nn3c(=O)c4ccccc4nc3s2)c1`, the result was inactive. For `Cc1cccc(Nc2nn3c(=O)c4ccccc4nc3s2)c1`, the Potency was 10 µM (active). Consider `O=c1c2ccccc2nc2sc(Nc3ccc(F)cc3)nn12`, for which the result was inactive. With `O=c1c2ccccc2nc2sc(Nc3cccc(Br)c3)nn12`, the result was inactive.

As to `O=c1c2ccccc2nc2sc(Nc3cccc(Cl)c3)nn12`, the Potency is 7.4 µM (active).

Take `O=c1c2ccccc2nc2sc(Nc3ccc4c(c3)CNC4)nn12`: the Potency was 100 µM (active). Take `COc1cccc(Nc2nn3c(=O)c4ccccc4nc3s2)c1`: the Potency was 100 µM (active). Turning to `Nc1ccc2c(=O)n3nc(Nc4ccc5c(c4)CCC5)sc3nc2c1`, the outcome was inactive. Regarding `COc1ccc2c(=O)n3nc(Nc4ccc5c(c4)CCC5)sc3nc2c1`, the Potency is 11 µM (active). For the compound `O=c1c2ccccc2nc2sc(Nc3cccc(C(F)(F)F)c3)nn12`, the result was inactive. For the compound `CC(C)(C)NS(=O)(=O)c1cccc(Nc2nn3c(=O)c4ccccc4nc3s2)c1`, the Potency is 34 µM (active). `O=c1c2ccc(C(F)(F)F)cc2nc2sc(Nc3ccc4c(c3)CCC4)nn12`: the Potency was 12 µM (active). The same measure, in the same setting: the value for `O=c1c2ccccc2nc2sc(Nc3ccccc3)nn12` was 100 µM (active); that for `O=c1c2ccccc2nc2sc(Nc3ccc4c(c3)OCO4)nn12` was 12 µM (active); that for `O=c1c2ccccc2nc2sc(Nc3ccc4c(c3)CCC4)nn12` was 2.5 µM (active). For `Cc1ccc(Nc2nn3c(=O)c4ccccc4nc3s2)cc1C`, the Potency was 10 µM (active).

As for `O=c1c2ccccc2nc2sc(Nc3cccc4ccccc34)nn12`, the Potency was 14 µM (active). On the same count and under the same terms, the value for `CC(C)N1Cc2ccc(Nc3nn4c(=O)c5ccccc5nc4s3)cc2C1` was 22 µM (active).

`O=c1c2ccccc2nc2sc(Nc3cccc(-c4ccncc4)c3)nn12`: the Potency was 11 µM (active).
